Values joined by “and” are separate entries in the source; they are usually repeats but may differ in a detail not shown here. Equal values may be shown once. Records with an inconclusive call do not appear. A number with no mark means an inactive call. Active and inactive are the calls of the source. Unless noted, the call rests on the fitted dose curve; in most records, active means well fitted curve in the direction sought with a large enough effect; inconclusive means small, poorly fitted or top-dose-only effect, or another doubt; inactive means no such curve, though single readings can be large; an effect the other way counts as inactive or inconclusive. Where a SMILES comes first, the peptide text is derived from it. Bridges are numbered along the chain shown (N, C = ends). [ ]: non-standard residue; d: D form. The star is where a group is joined. X1 = CCC(C)C(N)C1=NC(C(=O)*)CS1; dOrn = NCCC[C@@H](N)C(=O)O
target: Cytochrome P450 2C9 (Homo sapiens) (UniProt P11712); test: Cytochrome P450 family 2 subfamily C member 9 (CYP2C9) small molecule antagonists: luciferase biochemical (cell-free) qHTS assay (AID 1645842; active means well fitted curve in the direction sought with a large enough effect in the repeat runs; an effect the other way counts as inactive or inconclusive; further: nearly all actives have a fitted effect of over 55% in size); settings: P450-Glo CYP2C9 enzyme assay, luciferin luminescence; series mostly up to 57.4 µM; activity change, negative = inhibition: at the top concentration
Outline: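 Luminescence, after 20 min with luciferin detection reagent, reflected CYP2C9 turnover during a 1 h NADPH-driven reaction at 37C. Enzyme-substrate mix contained 0.4% bovine serum albumin and was preincubated with compound 10 min at room temperature.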
On the % scale 0 is the no-effect control and ±100 the full control effect; potency means the concentration at half of the fitted maximal effect.

Sequence of Cytochrome P450 2C9 (Homo sapiens) (P11712 whole entry, looked up): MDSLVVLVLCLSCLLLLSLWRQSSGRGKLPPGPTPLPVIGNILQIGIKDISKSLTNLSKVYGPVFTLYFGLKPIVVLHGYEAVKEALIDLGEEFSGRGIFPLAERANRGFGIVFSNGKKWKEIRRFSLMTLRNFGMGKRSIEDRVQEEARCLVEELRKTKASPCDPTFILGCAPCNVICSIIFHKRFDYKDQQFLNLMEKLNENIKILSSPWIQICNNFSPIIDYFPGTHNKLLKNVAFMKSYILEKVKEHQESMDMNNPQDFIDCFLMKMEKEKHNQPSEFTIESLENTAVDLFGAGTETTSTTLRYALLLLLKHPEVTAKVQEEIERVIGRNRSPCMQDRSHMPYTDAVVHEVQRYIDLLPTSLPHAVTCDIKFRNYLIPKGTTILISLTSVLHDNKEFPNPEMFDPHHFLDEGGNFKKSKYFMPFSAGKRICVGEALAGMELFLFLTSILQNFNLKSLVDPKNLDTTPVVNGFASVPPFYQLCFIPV

| SMILES | activity change, negative = inhibition [%] | Potency |
| --- | --- | --- |
| C[C@]12C=CC(=O)C=C1CC[C@@H]1[C@@H]2[C@@H](O)C[C@@]2(C)[C@H]1CC[C@]2(O)C(=O)COC(=O)CCC(=O)O | 0.657 | – |
| Clc1ccc(CN[C@H]2CCN(c3ncc(Br)cn3)C2)c(Cl)c1 | – | 8.49 µM (active) |
| O=c1c2cccnc2n(-c2cccc([N+](=O)[O-])c2)c(=O)n1Cc1ccncc1 | – | 0.268 µM (active) |
| O=C(O)c1n[nH]c2c1C[C@H]1C[C@@H]21 | -1.24 | – |
| COc1cccc(-c2ccc([C@@H](Oc3cc(-c4ccc(C[C@H](N)C(=O)O)cc4)nc(N)n3)C(F)(F)F)cc2)c1 | – | 6.74 µM (active) |
| CC(C)N(C[C@H]1O[C@@H](n2cnc3c(N)ncnc32)[C@H](O)[C@@H]1O)C1CC(CCc2nc3ccc(C(C)(C)C)cc3[nH]2)C1 (some centres undefined) | -21.3 | – |
| Cc1nc2c(-c3cnc(N)nc3)nc(N3CCOCC3)nc2n1C(C)C | – | 12 µM (active) |

tested on: not listed separately; test: Primary qHTS for inhibitors of nuclear receptor binding SET domain protein 2 (NSD2) in an isogenic RCH-ACV NSD2 p.E1099K mutant (9B) (AID 1645876); settings: RCH-ACV (leukaemia line) NSD2 E1099K (9B) viability, CellTiter-Glo, 72 h; series mostly up to 44.9 µM; activity change, negative = viability loss: at the top concentration; further: nearly all actives have a fitted effect of over 70% in size

| SMILES | Potency | outcome | activity change, negative = viability loss |
| --- | --- | --- | --- |
| CON(C)C(=O)N1N=C(c2cc(F)ccc2F)S[C@@]1(CCCN)c1ccccc1 | 9.2 nM (active) and 14.8 nM (active) | – | – |
| Nc1ncnc2c1ncn2[C@H]1CCCO1 | – | inactive | – |
| COc1ccc(C[C@H](N)C(=O)N[C@H]2[C@@H](O)[C@H](n3cnc4c(N(C)C)ncnc43)O[C@@H]2CO)cc1 | 409 nM (active) | – | – |
| CCNC(=O)[C@H]1O[C@H](n2cnc3c(NCC(c4ccccc4)c4ccccc4)nc(C(=O)NCCNC(=O)NC4CCN(c5ccccn5)CC4)nc32)[C@H](O)[C@@H]1O | – | inactive | – |
| Cc1onc(-c2ccccc2)c1C(=O)N[C@@H]1C(=O)N2[C@@H]1SC(C)(C)[C@@H]2C(=O)O | inactive | – | – |
| O=C1CC(c2ccc([N+](=O)[O-])cc2)=NN1c1ccccc1 | – | – | -22.9% |
| OC[C@H]1O[C@@H](n2cnc3c2NC=NC[C@H]3O)C[C@@H]1O | inactive | – | – |
| Cc1cc(N2CCCCC2)nc2ccccc12 | – | – | 2.91% |
| CCOC(=O)Nc1nc2ccccc2[nH]1 | – | – | -19% |
| O=C1N(CC2CCCCN2)CCN1c1ccccc1 (centres undefined) | – | inactive | – |
| COC(=O)[C@H](CC1C=NC=N1)NCC12CC3CC(CC(C3)C1)C2 (some centres undefined) | – | inactive | – |
| Cc1cn2c(N)c(Cl)cc(C(=O)NCC3CCN(CC(C)C)CC3)c2n1 | – | – | -22.5% |
| C[C@H](CCC(=O)O)[C@H]1CC[C@H]2[C@@H]3[C@H](O)C[C@@H]4C[C@H](O)CC[C@]4(C)[C@H]3CC[C@]12C | – | – | 0.397% |
| CCC(C)C(N)C1=NC(C(=O)N[C@@H](CC(C)C)C(=O)N[C@H](CCC(=O)O)C(=O)N[C@H](C(=O)N[C@H]2CCCCNC(=O)[C@H](CC(N)=O)NC(=O)[C@@H](CC(=O)O)NC(=O)[C@H](Cc3cnc[nH]3)NC(=O)[C@@H](Cc3ccccc3)NC(=O)[C@H]([C@@H](C)CC)NC(=O)[C@@H](CCCN)NC2=O)[C@@H](C)CC)CS1 (some centres undefined) (X1-L[dE]IK[dOrn]I[dF]H[dD]N; lactam 4-C) | inactive | – | – |
| COc1ccccc1-n1c(SCC(=O)Nc2nc3ccc(C)cc3s2)nc2c(c1=O)SCC2 | – | inactive [at 17.3 µM] | – |
| CCCCNC(=O)[C@@H]1Cc2ccccc2N1C(=O)[C@@H](N)CC | – | – | 4.91% |
| NCc1c[nH]c(=S)n1C1CCc2c(F)cc(F)cc2C1 (centres undefined) | – | – | -25% |
| CC1(C)OC(=O)C(OCC2CC2)=C1c1ccc(S(C)(=O)=O)cc1 | – | – | -4.34% |
| O=c1c2cccnc2n(-c2cccc([N+](=O)[O-])c2)c(=O)n1Cc1ccncc1 | – | – | 4.7% |

| SMILES | Potency | outcome | activity change, negative = viability loss |
| --- | --- | --- | --- |
| CCOC(=O)c1c(C)nn(-c2cccc([N+](=O)[O-])c2)c1C | – | – | -4.93% |
| O=C(O)c1n[nH]c2c1C[C@H]1C[C@@H]21 | – | inactive | – |
| Cc1ccc2c(c1)C=Cc1cc(C)ccc1C2c1cn(Cc2ccc(C(=O)Nc3nn[nH]n3)o2)c(=O)[nH]c1=S | – | – | -0.0428% |
| CCS(=O)(=O)N1CCC([C@@H](C)n2c(C)c(C(=O)NCc3c(OC)cc(C)[nH]c3=O)c3ccccc32)CC1 | inactive | – | – |
| CO[C@@H]1COCC[C@@H]1N[C@@H]1CC[C@@](C(=O)N2CCc3ncc(C(F)(F)F)cc3C2)(C(C)C)C1 | – | – | 4.65% [at 17.3 µM] |
| COCC(=O)N1CCc2cc(-c3csc(NC(=O)c4cc(OC)cc(OC)c4)n3)ccc21 | – | – | -8.99% |
| Cc1ccc(C(=O)Nc2ccc(Oc3cc4cnn(C)c4cc3-c3cn[nH]c3)c(F)c2)c(=O)n1-c1ccc(F)cc1 | 2.9 µM (active) and 5.9 µM (active) | – | – |
| COc1cccc(-c2ccc([C@@H](Oc3cc(-c4ccc(C[C@H](N)C(=O)O)cc4)nc(N)n3)C(F)(F)F)cc2)c1 | – | – | -24.6% |
| COc1ccc2cc(OCC3(C(=O)O)CN(C(=O)c4ccc(F)cc4)C3)ccc2c1 | – | inactive | – |
| CC(C)N(C[C@H]1O[C@@H](n2cnc3c(N)ncnc32)[C@H](O)[C@@H]1O)C1CC(CCc2nc3ccc(C(C)(C)C)cc3[nH]2)C1 (some centres undefined) | – | – | -19.2% |
| CN(C)c1cccc(-c2c3c(=O)n(-c4ccccc4Cl)[nH]c3cc(=O)n2C)c1 | – | – | 7.01% |
| CNC(=O)Nc1ccc(OC)c(NC(=O)NC(=O)c2cc(F)c(F)cc2Cl)c1 | – | inactive | – |
| Cc1nc2c(-c3cnc(N)nc3)nc(N3CCOCC3)nc2n1C(C)C | 72.8 nM (active) and 132 nM (active) | – | – |
| O=C(c1ccc(C#Cc2cccc(F)c2)cn1)N1CC2CC2C1 (centres undefined) | – | – | -18.6% |
| COc1cc(N2CCC(N(C)C)CC2)ccc1Nc1ncc(Cl)c(Nc2ccccc2P(C)(C)=O)n1 | 2.3 µM (active) and 2.63 µM (active) | – | – |
| CNC(=O)c1ccc2cc([C@@]3(O)CCn4cncc43)ccc2c1 | – | inactive | – |
| NC(Cc1c[nH]c2ccccc12)C(=O)NC(CCC(=O)O)C(=O)O (centres undefined) | – | – | -9.45% |
| CC(C)c1ccc(CC(=O)N2CCC[C@@H](c3cccc(OC(C)(C)C(=O)O)c3)C2)cc1 | – | – | -0.288% |
